# Bioassay records as filed in PubChem BioAssay.
# Shown are actives, neighbours in structure and some others; about 3.9% of the full set was active somewhere.
# Mtb FBA inh – Mtb FBA enzyme inhibitors, primary screen, biochemical, fluorescence, strain H37Rv; purified M. tuberculosis FBA, fluorescence read-out; inhibition, % at 1 µM; hit rate 2.3% among 360,000; AID 588726, 2011;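 also: 0% = vehicle and 100% = reference inhibitor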
# Target sequence (P9WQA3 whole entry, looked up): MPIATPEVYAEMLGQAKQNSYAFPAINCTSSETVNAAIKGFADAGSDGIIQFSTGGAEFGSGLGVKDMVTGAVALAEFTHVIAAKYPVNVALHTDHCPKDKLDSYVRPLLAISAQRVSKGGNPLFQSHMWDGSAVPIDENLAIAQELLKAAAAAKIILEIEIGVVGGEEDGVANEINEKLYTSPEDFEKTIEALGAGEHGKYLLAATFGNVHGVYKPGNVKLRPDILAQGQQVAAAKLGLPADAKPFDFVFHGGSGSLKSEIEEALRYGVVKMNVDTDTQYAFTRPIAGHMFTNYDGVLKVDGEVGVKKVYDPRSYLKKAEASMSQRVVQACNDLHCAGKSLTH
# BH1578 lux ind – inducers of Vibrio cholerae quorum light production without autoinducers, primary screen, BH1578 luxS cqsA deficient, single point | V. cholerae BH1578 lux reporter, luminescence, 6 h | activation, % at 18.7 µM | hit rate 0.16% among 350,000; in the data active = activation mostly above about 9.7%, no sharp cut-off
# GDH-TPI counter-1 – GDH-TPI coupling enzyme inhibitors, primary screen, artefact control for M. tuberculosis FBA inhibitor project, biochemical, absorbance, full deck | hit rate 1.2% among 360,000 | GDH-TPI coupled enzyme counterscreen, NADH absorbance | inhibition, % at 4.8 µM; in the data active = inhibition above about 30%;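 also: 0% = DMSO wells and 100% = wells lacking the enzyme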
# SARS 3CLpro inh – SARS-CoV 3CLpro protease inhibitors, primary screen, biochemical, quenched FRET | inhibition, % at 6 µM | AID 1706, 2009 | hit rate 0.14% among 290,000 | Replicase polyprotein 1ab (Severe acute respiratory syndrome coronavirus), P0C6X7 | recombinant SARS-CoV 3CLpro, quenched FRET peptide cleavage; in the data active = inhibition above about 12%
# PrPC TRFRET – inhibitors of human cell surface prion protein PrPC, primary screen, cell-based, TR-FRET. Major prion protein (Homo sapiens), P04156. TR-FRET read-out. inhibition, % at 13.8 µM. hit rate 0.43% among 370,000. AID 720596, 2013; in the data active = inhibition above about 24%; also: 0% = median of the test wells and 100% = reference compound wells
# Mtb FBA inh conf – M. tuberculosis aldolase blockers, biochemical, fluorescence, strain H37Rv, confirmation; inhibition, % at 1 µM; shares compounds with Mtb FBA inh; purified M. tuberculosis FBA, fluorescence read-out; hit rate 78% among 5,600;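 also: 0% = vehicle wells and 100% = reference inhibitor wells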
# GDH-TPI counter-2 – GDH-TPI coupling enzyme inhibitors, artefact control for M. tuberculosis FBA inhibitor project, biochemical, fluorescence, high throughput. GDH-TPI coupled enzyme counterscreen. inhibition, % at 1 µM. hit rate 81% among 5,600. shares compounds with Mtb FBA inh; in the data active = inhibition above about 10%
# * = called active by the depositor; i = inactive; nt = no result shown; + = active, no number. Rule as the data show it, unless noted: active = inhibition above about 27%; inactive = the rest.
SMILES,Mtb FBA inh,BH1578 lux ind,GDH-TPI counter-1,SARS 3CLpro inh,PrPC TRFRET,Mtb FBA inh conf,GDH-TPI counter-2
COc1ccc(CCNC(=O)Cc2c(Cl)cccc2Cl)cc1,1,nt,-5,2,-2,nt,nt
CCN(C[C@H]1N[C@@](Cc2ccccc2)(C(=O)OC)[C@H]2C(=O)N(Cc3ccccc3)C(=O)[C@@H]12)C(=O)Nc1ccc(C(F)(F)F)cc1,-2,-1,11,nt,-1,nt,nt
C[C@]12c3[nH]c4cc(-c5ccco5)ccc4c3CCN1C(=O)[C@@H](CC(=O)NCc1ccco1)C[C@@H]2C(=O)N1CCCCC1,32*,0,-1,nt,5,117*,70*
CCc1cc2c(=O)c(-c3cnn(-c4ccccc4)c3)c(C)oc2c(CN2CCCCC2)c1O,41*,0,22,-3,-1,+,+
COC(=O)C1=C(C)N(C)C(=NCc2cccc(C(F)(F)F)c2)NC1c1cccc(Cl)c1 (centres undefined),nt,nt,nt,nt,-15,nt,nt
COc1ccc(Nc2nnc(C)c3ccccc23)cc1C(N)=O,-2,i,25,-4,22,nt,nt
O=C(O)CCc1nn2c3ccccc3nc2n(CCN2CCCCC2)c1=O,35*,nt,20,1,4,117*,88*
C#CCSc1nc(-c2cccs2)ccc1C#N,36*,nt,26,4,-4,51*,46*
Cc1nc2c(C(=O)N3CCC4(CC3)OCCO4)cnn2c(C)c1Cc1cccc(Cl)c1,31*,1,-6,4,0,+,192*
CCCOc1ccc(/C(O)=C2/C(=O)C(=O)N(CCOC)C2c2cccnc2)cc1 (centres undefined),nt,nt,nt,-3,-3,nt,nt
Cc1ccc(-c2csc3nc4ccc(C(=O)NCCO)cc4c(=O)n23)cc1,31*,i,5,nt,1,+,+
CNc1cncc(-c2ccc(F)cc2F)n1,112*,-1,14,nt,7,104*,68*
O=S(=O)(Nc1cccc(-c2nc3cccnc3s2)c1)c1ccc2c(c1)CCCC2,14,0,3,-1,11,nt,nt
CC1=CC(c2ccc(Cl)cc2)n2nc(NC(=O)c3ccccc3)nc2N1 (centres undefined),15,-1,10,5,-14,nt,nt
COC(=O)C1=C(C)NC(=O)NC1c1ccc(OC)c(OC)c1 (centres undefined),-3,-1,5,nt,-2,nt,nt
CCOC(=O)c1nc2c(ccc3ccccc32)cc1C,31*,i,3,-2,-6,+,168*
c1coc(-c2ccnc3ncnn23)c1,93*,i,23,3,-9,94*,74*
O=C1CCN(Cc2ccccc2)CCN1CCO,6,i,10,nt,-4,nt,nt
COC(=O)c1ccc(CNC(=O)COC(=O)/C=C/c2ccc(O)c(OC)c2)cc1,4,i,19,nt,-3,nt,nt
Cc1oc2c(C)c3oc(=O)c(CCC(=O)N4C[C@H]5C[C@@H](C4)c4cccc(=O)n4C5)c(C)c3cc2c1C,4,-1,6,-1,3,nt,nt
O=C(COc1ccccc1)Nc1ccccc1Cl,-2,nt,1,5,7,nt,nt
O=C(NCc1ccccc1)C1Cc2c(-c3ccc4c(c3)OCO4)ccnc2O1 (centres undefined),65*,0,4,nt,8,+,+
COc1ccc(-c2cn3cc(C)ccc3n2)cc1F,37*,0,8,-5,0,77*,65*
Cc1cccc(NC(=O)CNC(=O)COc2ccc(C(=O)c3ccc(F)cc3)cc2)c1C,1,i,3,-5,-9,nt,nt
Fc1ccc2nc(Nc3nc4cc5c(cc4s3)OCO5)sc2c1,38*,0,13,-2,-6,56*,52*
SMILES,Mtb FBA inh,BH1578 lux ind,GDH-TPI counter-1,SARS 3CLpro inh,PrPC TRFRET,Mtb FBA inh conf,GDH-TPI counter-2
CC(=O)Nc1ccc(S(=O)(=O)Nc2nc3cc4c(cc3nc2Cl)OCCO4)cc1,62*,0,24,2,24,76*,71*
Cc1nc2c(=O)n(C)c(=O)n(C)c2nc1Cl,39*,i,6,-1,-12,63*,44*
Cc1ccc(NC(=O)CSCC(=O)N2CCN(Cc3ccc4c(c3)OCO4)CC2)cc1,-2,0,2,-2,1,nt,nt
COc1ccc(/C=C/C(=O)c2ccc(O)cc2)cc1CN1CCOCC1,1,0,24,2,-5,nt,nt
Nc1ccccc1C(=O)NC1CCCNC1=O (centres undefined),61*,0,-2,nt,8,+,+
CCCCOc1ncnc2c1[nH]c1ccc(C)cc12,38*,-1,-4,0,9,-7,-4
COc1ccc(CCNC(=O)c2cc(-c3ccncc3)nc3ccc(S(=O)(=O)N4CCOCC4)cc23)cc1OC,2,i,8,8,-4,nt,nt
COCC(C)OC(=O)c1c(N)n(CC(C)C)c2nc3ccccc3nc12 (centres undefined),99*,-5,9,-5,9,4,3
C[C@@H]1CN([C@H](C)CO)C(=O)c2c(c3ccccc3n2C)-c2ccccc2CO[C@@H]1CN(C)S(=O)(=O)c1cccs1,0,i,0,nt,-5,nt,nt
Cc1cc(OC(C)C(=O)NCc2ccncc2)c2c3c(c(=O)oc2c1)CCCC3 (centres undefined),71*,-4,10,-3,-2,178*,154*
COc1ccccc1NC(=O)c1ccc(NC(=O)COC(=O)c2ccc(O)cc2)cc1,0,-2,-6,nt,-1,nt,nt
N#Cc1cc(Cl)c(NCC2CCCO2)cc1C#N (centres undefined),38*,1,21,5,-5,77*,65*
N#C/C(=C(/O)c1ccc(Cl)cc1)c1nc2ccccc2[nH]1,2,0,3,9,-6,nt,nt
Cc1cc(-c2ccccc2)n2nc(N)nc2n1,34*,-1,2,0,1,97*,76*
